Source: PubChem (several laboratories)
Mtb hypoxia inh – PubChem AID 1159583; M. tuberculosis hypoxia-regulated fluorescent reporter, fluorescence; fluorescence inhibition, % (concentration not given with the values); 300,000 compounds, 0.1% hits; in the data active = fluorescence inhibition mostly above about 23%, no sharp cut-off; inactive = mostly below about 17%
SSB-PriA inh – inhibitors of Klebsiella pneumoniae PriA binding to SSB C-terminal tail, primary screen, biochemical, AlphaScreen | PriA–SSB C-terminal tail interaction (Klebsiella pneumoniae) | AlphaScreen SSBct-PriA binding, biotinylated peptide | inhibition, % at 33 µM | 430,000 compounds, 0.6% hits | AID 1272365, 2023; in the data active = inhibition mostly above about 37%, no sharp cut-off; inactive = mostly below about 20%;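 note: plate controls were negative control peptide for no effect and reference peptide for full effect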
Vc quorum ag-1 – inducers of Vibrio cholerae quorum light production without autoinducers, primary screen, BH1578 luxS cqsA deficient, single point; V. cholerae BH1578 lux reporter, luminescence, 6 h; activation, % at 18.7 µM; 350,000 compounds, 0.16% hits; in the data active = activation mostly above about 9.7%, no sharp cut-off
MazEF act – activators of E. coli MazEF toxin-antitoxin RNase, primary screen, biochemical, fluorescence, uHTS. Endoribonuclease toxin MazF (Escherichia coli (strain K12)), P0AE70. FAM/BHQ RNA-DNA oligo cleavage fluorescence, 5 h. activation, % at 20 µM. 350,000 compounds, 0.32% hits; in the data active = activation above about 50%
Target sequence (P0AE70 whole entry, looked up): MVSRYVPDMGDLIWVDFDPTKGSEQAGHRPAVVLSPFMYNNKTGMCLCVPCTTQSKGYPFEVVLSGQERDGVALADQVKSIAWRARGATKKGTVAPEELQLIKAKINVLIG
Vc quorum ag-2 – V. cholerae lux activation without autoinducers – BH1578 luxS cqsA deficient, cherry-pick, plate reader, dose response. shares compounds with Vc quorum ag-1. V. cholerae BH1578 lux reporter, luminescence, 6 h. activation, % at 50 µM. 620 tested, under 10 active. AID 602243, 2012; call rule not given here
Active calls of the source: *; i = inactive; . = no result shown. Sampled rows, rich in hits. Any-hit rate of the full collection: about 0.94%.

SMILES | Mtb hypoxia inh | SSB-PriA inh | Vc quorum ag-1 | MazEF act | Vc quorum ag-2
CCCOc1cc(S(=O)(=O)NCc2cccnc2)ccc1Cl | . | -13 | . | . | .
Cc1cc(C)cc(OC(=O)c2cccnc2)c1 | 19 | -6 | 32* | -4 | 0
COc1ccc2c(c1)C(=NNc1ccc(C(=O)O)cc1)c1cc(OC)ccc1-2 | . | 5 | i | 20 | .
CC(C)[C@H](NC(=O)c1cccc(S(=O)(=O)N2CCCC2)c1)c1nc2ccccc2[nH]1 | . | 2 | . | 0 | .
CN(C)S(=O)(=O)c1cccc(NC(=O)COC(=O)c2ccc(Br)o2)c1 | . | 3 | 14 | 5 | 0
